Assay [1] can be described thus: AP1 Signaling Pathway (AID 357; active means well fitted curve in either direction with a large enough effect, not every such curve was filed as active;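 further: ME-180 reporter cells stimulated with EGF at its EC50 level; on the % scale 0 is the no-effect control and ±100 the full control effect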). The note with it: ME-180 AP-1-bla reporter, EGF-induced, beta-lactamase ratio, 5 h; at 38 µM (top of the series). In a few lines: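 Beta-lactamase reporter under AP-1 response element, ME-180 background. Stimulus: EC50 EGF. Compound exposure 5 h, 37 °C. Detection: CCF4, 2.5 h RT, 460/530 nm. Values: AC50 from titration.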
Assay [2] deals with Cytochrome P450 1A2 (Homo sapiens) (UniProt P05177). Description: p450-cyp1a2 (AID 410; calls by dose curve;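 further: -100% = full effect of reference inhibitor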). Summed up: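 O-Demethylation of luciferin 6' methyl ether by human CYP1A2 is monitored as luciferase luminescence. Substrate sits at Km (100uM); enzyme is 20nM. Values are scaled to 57 uM furafylline as maximal inhibition.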
Assay [3] in a line: NFAT Signaling Pathway (AID 444; active means well fitted curve in either direction with a large enough effect, not every such curve was filed as active;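 further: carbachol stimulus at about its EC50 of 1 µM final; on the % scale 0 is the no-effect control and ±100 the full control effect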). The note with it: Jurkat NFAT-bla M1, carbachol, beta-lactamase ratio, 5 h; at 38 µM (top of the series). In a few lines: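 Read-out: CCF4 FRET ratio (460 nm/530 nm) after 1 h RT dye loading, used for %activity and AC50 from titration series. Cells: Jurkat NFAT-β-lactamase/M1 line, treated with compound plus 1 uM carbachol for 5 h, 37 °C.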
Assay [4] is described as follows: Stat Signaling Pathway (AID 446; active means well fitted curve in either direction with a large enough effect, not every such curve was filed as active;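 further: ME-180 cervical cancer cells given 40 pM IL-6 alongside compound; SIE-controlled beta-lactamase reporter measured as 460/530 nm FRET emission ratio; on the % scale 0 is the no-effect control and ±100 the full control effect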). The note with it: ME-180 (cervical carcinoma) SIE beta-lactamase reporter, IL-6 stimulated, 5 h; at 38 µM (top of the series). Summed up:
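Emission at 460 and 530 nm (excitation 405 nm) reports SIE-controlled beta-lactamase in ME-180 cells. Cells received compound with 40 pM IL-6 for 5 hrs at 37 C; data scaled between 300 pM IL-6 and 125 nM JAK-inhibitor controls.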

The target in assay [5] is Glucocorticoid receptor (Homo sapiens) (UniProt P04150). Description: GR-GFP Redistribution (AID 450;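 active means compounds whose dose series gives a full or clear partial fitted curve of increased nuclear translocation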; further: potency means the concentration at half of the fitted maximal effect). The settings on record: U2OS GR-GFP nuclear translocation, laser cytometry, 2 h.
Assay [6] has the same target. Description: GR-EFC Redistribution (AID 451; calls by dose curve; further: potency means the concentration at half of the fitted maximal effect). The settings on record: CHO-K1 GR-EFC translocation, beta-gal luminescence, 2 h. In a few lines: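 Translocation of GR-ED fusion to nuclear EA restores b-gal, read by luminescence after 1 h room-temperature detection. Engineered CHO-K1 biosensor cells, 1,000/well, exposed 2 h at 37 C to titrations up to 46 uM final.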
The target of assay [7] is Mitogen-activated protein kinase 10 (Mus musculus) (UniProt Q61831). Description: JNK3 AlphaScreen Assay (AID 530; active means well fitted curve in either direction with a large enough effect, not every such curve was filed as active;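 further: kinase came from lysate of stimulated human HepG2 cells; signal reports phosphorylation of biotinylated GST-cJun 1-79 at Ser73 with 10 µM ATP; on the % scale 0 is the no-effect control and ±100 the full control effect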). Summed up:
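qHTS titrations with 15 min compound pre-incubation before adding ATP (10 uM final). Read-out: AlphaScreen of Ser73-phosphorylated biotin-GST-cJun using HepG2 lysate JNK3 activated by IL-1β and TNFα.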
On the technique in general: In Alpha technology, singlet oxygen from a donor bead excites a nearby acceptor bead.

The target in assay [8] is 3',5'-cyclic-AMP phosphodiesterase 4B (Homo sapiens) (UniProt Q07343). Description: qHTS Assay for Inhibitors of PDE-IV (AID 607; active means well fitted activation curve with a large enough effect in the main read-out, with a control signal flat, not every such curve was filed as active; further: % of control where 0% means no effect). In a few lines:
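The readout is membrane depolarisation from a cAMP-sensing CNG channel, detected with a potential dye at ex 535/em 590. Cells were HEK293-derived (endogenous PDE-IV) at 1000 cells/well, titrated up to 22.9 uM final.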

The target of assay [9] is Guanine nucleotide-binding protein G(i) subunit alpha-1 (Homo sapiens) (UniProt P63096). Put plainly: qHTS Assay for Inhibitors of RGS12 GoLoco Motif Activity (Green Fluorophore) (AID 879).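 Further: 0% = labeled peptide with Gαi1 and full inhibition = labeled peptide alone without protein; negative values mean loss of peptide binding seen as reduced polarization.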 Summed up:
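A drop in FITC polarization marked displacement of the FITC-tagged RGS12 GoLoco peptide (10 nM) from Gαi1 (50 nM). Compounds were incubated 10 min at room temperature in Tris pH 7.5 buffer containing 150 mM NaCl, 0.1 mM GDP and 0.05% NP40; unlabeled peptide titration served as control.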

Assay [10] concerns the target Cytochrome P450 3A4 (Homo sapiens) (UniProt P08684). Put plainly: qHTS Assay for Activators of Cytochrome P450 3A4 (AID 885). Further: nearly all actives have a fitted effect of over 65% in size. Summed up: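 Activators are scored by enhanced luminescence from CYP3A4 conversion of luciferin-PPXE (25uM, equal to KM) to luciferin, after 60 min at RT with an NADPH-regenerating system.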
Background: qHTS replaces the single test concentration by a dilution series.

Assay [11] is described as follows: qHTS Assay for Identification of Small Molecule Agonists for Thrombopoietin (TPO) Signaling Pathway (AID 917). Further: on the % scale 0 is the no-effect control and ±100 the full control effect. Summed up:
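Cell-based luciferase reporter screen. Mouse Ba/F3 line stably expressing human TPO receptor; IL-3 removed overnight before plating. Co-treatment with compound and EC50 TPO (26 pM), 24 hrs at 37 C, then luminescence.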

For assay [12], the target named is Muscarinic acetylcholine receptor M1 (Rattus norvegicus) (UniProt P08482). Description: qHTS Assay for Antagonists of Acetylcholine Muscarinic M1 Receptor: Measurement of IP-One Response (AID 944). Further: nearly all actives have a fitted effect of over 75% in size. Summed up:
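Antagonist mode with rat M1 receptor transfected into CHO cells. Compound is added first for 10 min, carbachol at its EC80 follows for 30 min, and lysis reagents then allow TR-FRET detection of accumulated IP1.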

Assay [13] concerns the target Pyruvate kinase (Leishmania mexicana) (UniProt Q27686). Description: qHTS Validation Assay for Inhibitors of Leishmania Mexicana Pyruvate Kinase (AID 945).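 Further: 0% = DMSO only neutral control wells.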 Summed up:
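qHTS eight-point titrations against 0.2 nM LmPYK (E451W) in imidazole buffer pH 7.2 with 0.5 mM PEP, 0.1 mM ADP; 1 h, room temperature. Readout: PKLight luminescence, normalized to neutral DMSO wells.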

Assay [14] concerns the target Alpha-galactosidase A (Homo sapiens) (UniProt P06280). Description: Counterscreen for Glucocerebrosidase Inhibitors: qHTS Assay for Human alpha-Galactosidase at pH 4.5 (AID 992). Further: 0% is about no effect. In a few lines:
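Fluorogenic 4-MU alpha-D-galactoside (80 uM) hydrolysis, 2 nM enzyme, pH 4.5 citrate buffer + 0.005% Tween-20; 20 min RT; NaOH/glycine pH 10 stop; Ex365/Em440. Compounds titrated 0.7 nM–77 uM; Hill-equation AC50.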

Assay [15] addresses alpha-glucosidase (Oryza sativa, rice) (UniProt Q653V4). Description: Counterscreen for Glucocerebrosidase Inhibitors: qHTS Assay for Rice alpha-Glucosidase at pH 5.0 (AID 997).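 Further: 0% = full activity with enzyme and -100% = basal without enzyme.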 In a few lines:
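Endpoint fluorogenic assay at pH 5.0: compounds (0.7 nM to 77 uM) titrated against 4 nM rice enzyme and 400 uM 4-MU-alpha-glucoside for 20 min at room temperature; NaOH/glycine stop, read ex 365/em 440 nm, Hill-fitted AC50.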

Assay [16] in a line: Validation of Assay for Modulators of Lamin A Splicing (AID 1459; active means well fitted curve in the direction sought with a large enough effect in the signal ratio; the % refers to the signal ratio;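 further: cells exposed to compound for two days before reading; 0% is about no effect; ratio rise marks activators and ratio drop marks inhibitors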). Summed up:
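HeLa S3 lamin A-EGFP/DsRed2 stable clone, 600 cells/well, Opti-MEM 2% FBS; compounds by pin tool; 48 hrs, 37 °C/5% CO2; Acumen 488 nm scan, objects 10-100 um; GFP/RFP intensity ratio.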

Assay [17] in a line: qHTS Assay for Lipid Storage Modulators (AID 1519; calls by dose curve). The note with it: Drosophila S3 cells, BODIPY lipid droplet/cell ratio, laser cytometry, cells loaded with oleic acid. Summed up: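 Cells seeded at 5,000 per well were treated with compounds over a concentration series and loaded with oleic acid (400 uM, as added). Lipid droplet fluorescence (488 nm excitation, 500-530 nm channel) was read by laser-scanning cytometry and normalized to 20 uM Triacsin C.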

Assay [18] deals with DNA repair nuclease/redox regulator APEX1 (Homo sapiens) (UniProt P27695). Put plainly: qHTS Validation Assay for Inhibitors of the Human Apurinic/apyrimidinic Endonuclease 1 (APE1) (AID 1705). In a few lines: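 qHTS, 1536-well. APE1 + cpd 15 min RT → 50 nM TAMRA/BHQ-2 THF-abasic dsDNA substrate → kinetic fluorescence, 3 reads/60 s; delta(read3−read1) = reaction progress. No-enzyme buffer = negative control.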

Molecules are shown by their SMILES. Records with an inconclusive call do not appear. Calls of active or inactive are those of the source. Unless noted, the call rests on the fitted dose curve; in most records, active means well fitted curve in the direction sought with a large enough effect; inconclusive means small, poorly fitted or top-dose-only effect, or another doubt; inactive means no such curve, though single readings can be large; an effect the other way counts as inactive or inconclusive.

Chain of Glucocorticoid receptor (Homo sapiens) (P04150 whole entry, looked up, the tested form may be a part): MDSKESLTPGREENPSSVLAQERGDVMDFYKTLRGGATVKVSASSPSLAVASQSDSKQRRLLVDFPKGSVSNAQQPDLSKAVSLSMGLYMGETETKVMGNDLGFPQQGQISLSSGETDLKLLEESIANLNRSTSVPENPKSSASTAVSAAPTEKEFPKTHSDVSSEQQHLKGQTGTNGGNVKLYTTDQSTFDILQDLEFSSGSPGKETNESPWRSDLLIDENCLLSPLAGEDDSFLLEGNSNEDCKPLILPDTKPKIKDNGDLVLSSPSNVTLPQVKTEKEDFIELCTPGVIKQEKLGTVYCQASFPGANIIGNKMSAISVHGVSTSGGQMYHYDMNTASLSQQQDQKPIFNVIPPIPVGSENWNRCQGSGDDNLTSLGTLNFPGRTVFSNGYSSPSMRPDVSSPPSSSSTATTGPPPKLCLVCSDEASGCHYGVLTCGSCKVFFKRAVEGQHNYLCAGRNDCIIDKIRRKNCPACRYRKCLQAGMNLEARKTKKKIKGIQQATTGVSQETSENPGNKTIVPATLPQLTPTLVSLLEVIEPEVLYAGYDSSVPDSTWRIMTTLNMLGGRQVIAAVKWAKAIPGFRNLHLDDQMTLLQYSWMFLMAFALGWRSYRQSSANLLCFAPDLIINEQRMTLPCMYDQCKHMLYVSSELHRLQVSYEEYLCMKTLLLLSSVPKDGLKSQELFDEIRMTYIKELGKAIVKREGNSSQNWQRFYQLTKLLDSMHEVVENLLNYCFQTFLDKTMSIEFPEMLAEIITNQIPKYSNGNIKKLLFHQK
Chain of Cytochrome P450 1A2 (Homo sapiens) (P05177 whole entry, looked up): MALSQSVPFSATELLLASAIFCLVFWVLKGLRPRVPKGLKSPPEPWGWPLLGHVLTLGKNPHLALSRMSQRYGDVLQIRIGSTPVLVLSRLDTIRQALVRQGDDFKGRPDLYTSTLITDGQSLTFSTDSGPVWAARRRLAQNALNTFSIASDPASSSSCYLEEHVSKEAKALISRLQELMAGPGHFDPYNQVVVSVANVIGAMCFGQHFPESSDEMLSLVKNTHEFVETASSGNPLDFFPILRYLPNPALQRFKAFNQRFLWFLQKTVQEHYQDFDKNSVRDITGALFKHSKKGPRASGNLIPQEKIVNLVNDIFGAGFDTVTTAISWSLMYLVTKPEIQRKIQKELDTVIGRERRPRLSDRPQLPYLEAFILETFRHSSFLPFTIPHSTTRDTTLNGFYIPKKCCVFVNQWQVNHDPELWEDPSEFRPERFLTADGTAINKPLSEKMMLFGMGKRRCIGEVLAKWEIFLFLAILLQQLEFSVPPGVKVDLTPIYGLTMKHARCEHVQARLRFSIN
Chain of Muscarinic acetylcholine receptor M1 (Rattus norvegicus) (P08482 whole entry, looked up): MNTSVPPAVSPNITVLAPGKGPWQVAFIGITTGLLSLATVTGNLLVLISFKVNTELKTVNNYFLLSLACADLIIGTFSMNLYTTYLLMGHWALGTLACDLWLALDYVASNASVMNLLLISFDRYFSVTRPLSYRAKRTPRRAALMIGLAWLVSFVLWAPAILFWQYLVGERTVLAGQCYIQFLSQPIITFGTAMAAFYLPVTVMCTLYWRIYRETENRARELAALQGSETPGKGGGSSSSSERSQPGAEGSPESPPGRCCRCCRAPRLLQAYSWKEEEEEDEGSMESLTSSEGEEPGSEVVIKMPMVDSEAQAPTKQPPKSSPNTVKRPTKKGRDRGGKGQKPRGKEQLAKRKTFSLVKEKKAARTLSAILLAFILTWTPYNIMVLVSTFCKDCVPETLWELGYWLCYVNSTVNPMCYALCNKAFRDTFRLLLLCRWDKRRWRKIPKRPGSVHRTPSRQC
Chain of DNA repair nuclease/redox regulator APEX1 (Homo sapiens) (P27695 whole entry, looked up): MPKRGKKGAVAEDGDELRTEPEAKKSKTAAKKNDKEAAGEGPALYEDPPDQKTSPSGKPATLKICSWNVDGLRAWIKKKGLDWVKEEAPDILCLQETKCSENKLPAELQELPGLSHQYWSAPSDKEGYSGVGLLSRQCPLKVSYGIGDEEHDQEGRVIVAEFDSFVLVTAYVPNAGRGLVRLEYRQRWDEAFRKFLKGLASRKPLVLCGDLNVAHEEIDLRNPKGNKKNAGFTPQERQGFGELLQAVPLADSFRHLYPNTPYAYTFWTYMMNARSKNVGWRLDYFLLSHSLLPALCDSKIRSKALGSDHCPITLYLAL
Chain of Guanine nucleotide-binding protein G(i) subunit alpha-1 (Homo sapiens) (P63096 whole entry, looked up): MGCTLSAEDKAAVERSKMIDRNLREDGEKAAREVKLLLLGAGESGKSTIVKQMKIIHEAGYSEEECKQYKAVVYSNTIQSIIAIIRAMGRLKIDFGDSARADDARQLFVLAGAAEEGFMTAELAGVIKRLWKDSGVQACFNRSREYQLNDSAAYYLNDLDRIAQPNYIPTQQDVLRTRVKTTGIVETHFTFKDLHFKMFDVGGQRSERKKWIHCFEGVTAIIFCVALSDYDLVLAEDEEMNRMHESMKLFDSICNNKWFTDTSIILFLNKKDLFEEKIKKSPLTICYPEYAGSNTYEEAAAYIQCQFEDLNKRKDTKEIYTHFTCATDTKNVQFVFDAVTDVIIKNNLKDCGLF
Chain of Cytochrome P450 3A4 (Homo sapiens) (P08684 whole entry, looked up): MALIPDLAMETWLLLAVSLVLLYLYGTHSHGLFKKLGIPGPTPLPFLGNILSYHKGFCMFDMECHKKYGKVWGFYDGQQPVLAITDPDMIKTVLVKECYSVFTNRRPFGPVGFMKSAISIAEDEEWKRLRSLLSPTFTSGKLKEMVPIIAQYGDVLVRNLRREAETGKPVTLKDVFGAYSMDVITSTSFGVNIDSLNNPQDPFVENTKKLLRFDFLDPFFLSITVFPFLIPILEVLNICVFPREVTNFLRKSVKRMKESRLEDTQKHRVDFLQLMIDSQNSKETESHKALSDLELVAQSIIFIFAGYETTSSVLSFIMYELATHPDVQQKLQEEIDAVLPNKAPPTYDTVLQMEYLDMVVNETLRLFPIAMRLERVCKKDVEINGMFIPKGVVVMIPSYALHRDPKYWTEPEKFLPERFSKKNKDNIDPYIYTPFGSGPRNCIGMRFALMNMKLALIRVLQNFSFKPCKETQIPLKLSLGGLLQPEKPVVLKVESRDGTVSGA
Chain of Pyruvate kinase (Leishmania mexicana) (Q27686 2-499 E452W): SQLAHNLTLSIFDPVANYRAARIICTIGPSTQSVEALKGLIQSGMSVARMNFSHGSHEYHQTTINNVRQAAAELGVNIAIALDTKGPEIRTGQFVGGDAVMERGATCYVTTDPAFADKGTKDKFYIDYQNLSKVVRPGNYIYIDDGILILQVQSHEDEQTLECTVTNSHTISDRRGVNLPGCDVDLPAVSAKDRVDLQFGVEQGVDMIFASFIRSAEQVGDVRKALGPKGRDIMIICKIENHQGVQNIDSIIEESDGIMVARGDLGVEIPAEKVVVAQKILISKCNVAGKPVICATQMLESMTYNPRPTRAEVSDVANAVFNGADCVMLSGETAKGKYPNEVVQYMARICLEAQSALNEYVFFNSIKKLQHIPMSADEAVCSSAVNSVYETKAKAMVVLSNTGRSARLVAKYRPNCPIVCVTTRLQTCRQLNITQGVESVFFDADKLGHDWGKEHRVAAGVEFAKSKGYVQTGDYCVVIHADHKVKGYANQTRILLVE
Chain of 3',5'-cyclic-AMP phosphodiesterase 4B (Homo sapiens) (Q07343 whole entry, looked up): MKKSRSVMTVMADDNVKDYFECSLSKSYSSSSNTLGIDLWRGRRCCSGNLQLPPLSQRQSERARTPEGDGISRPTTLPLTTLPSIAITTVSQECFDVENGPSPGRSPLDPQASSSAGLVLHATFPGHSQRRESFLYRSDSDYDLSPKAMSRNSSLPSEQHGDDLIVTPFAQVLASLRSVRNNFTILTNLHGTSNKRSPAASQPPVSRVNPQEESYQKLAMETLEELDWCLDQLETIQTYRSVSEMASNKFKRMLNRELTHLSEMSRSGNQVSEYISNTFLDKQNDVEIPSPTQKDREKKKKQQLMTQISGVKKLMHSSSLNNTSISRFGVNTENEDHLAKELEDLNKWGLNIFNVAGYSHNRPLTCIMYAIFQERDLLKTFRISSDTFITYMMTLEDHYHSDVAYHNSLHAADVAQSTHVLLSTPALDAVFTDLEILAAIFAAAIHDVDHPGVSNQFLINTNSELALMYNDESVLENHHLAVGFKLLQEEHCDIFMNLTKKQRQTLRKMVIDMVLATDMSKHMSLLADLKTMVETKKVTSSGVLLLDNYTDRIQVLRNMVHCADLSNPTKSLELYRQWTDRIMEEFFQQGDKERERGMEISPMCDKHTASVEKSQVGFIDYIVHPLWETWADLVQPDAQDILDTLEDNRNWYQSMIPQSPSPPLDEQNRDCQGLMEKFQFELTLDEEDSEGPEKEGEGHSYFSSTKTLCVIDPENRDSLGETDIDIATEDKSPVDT
Chain of Alpha-galactosidase A (Homo sapiens) (P06280 whole entry, looked up): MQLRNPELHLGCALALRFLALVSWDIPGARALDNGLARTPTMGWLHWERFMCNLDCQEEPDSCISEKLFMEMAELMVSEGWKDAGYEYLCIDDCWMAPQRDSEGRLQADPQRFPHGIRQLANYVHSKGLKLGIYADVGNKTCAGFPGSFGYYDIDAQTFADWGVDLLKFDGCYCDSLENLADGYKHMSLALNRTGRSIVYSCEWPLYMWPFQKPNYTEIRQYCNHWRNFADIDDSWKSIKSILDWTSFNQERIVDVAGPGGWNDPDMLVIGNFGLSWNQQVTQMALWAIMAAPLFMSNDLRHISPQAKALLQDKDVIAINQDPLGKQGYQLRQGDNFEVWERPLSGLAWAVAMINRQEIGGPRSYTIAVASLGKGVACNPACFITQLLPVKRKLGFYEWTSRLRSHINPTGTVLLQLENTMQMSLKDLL

With `CC(N)=NCc1cccc(CN)c1`, the values for the activity change, negative = inhibition in assay [1], in assay [3] and in assay [17] (at 57.5 µM (top of the series)) were -2.56% (inactive), -2.12% (inactive) and 0.387% (inactive), respectively. Besides, the Potency result in [2], in assay [7], in [8], in assay [10], in [11] and in [12] was “inactive” throughout. The Potency entry in [13] and in assay [18] was “inactive” throughout. In addition, in [4], the activity, negative = inhibition was 3.99% (inactive). Further, the Potency in assay [5] and in assay [6] was > 46 µM (inactive) throughout. In addition, the outcome in assay [9], in assay [14], in assay [15] and in [16] was inactive. Further, the results for the max response in assay [17] (measured here: cell count channel max response) and in assay [17] (measured here: lipid channel max response) were -16.1% and -15%, respectively.

(Values after PubChem BioAssay (NCATS).)
